Among all 48,000 compounds or so, about 13,000 (27%) showed an effect of 50% or more. The list shows a part of the results.
System: Wolbachia pipientis
Assay: Anti-Wolbachia Cell-Based Screen
Format: functional
Design: scale not given: in the data most compounds retested in dose-response had high values
Settings: 5 µM

| SMILES | Percent Effect [%] |
| --- | --- |
| CN(Cc1cccc(OCCO)c1)Cc1cccc2ncccc12 | 95.97 |
| Cc1ncsc1-c1nnc(C2CCN(Cc3ccccc3F)CC2)o1 | 106.9 |
| CN1CCC2(CCN(C(=O)c3ccccc3)CC2)C1 | -23.98 |
| CCCc1cc(C(=O)N2CCC3(CCCN(CCOC)C3=O)C2)cs1 (stereo not given) | 13.33 |
| CN(C)c1ccc(CNc2cncc(-n3cccn3)n2)cc1 | 6.951 |
| COC(C)c1nc(CN2CCNCC2)cs1 (stereo not given) | 8.778 |
| CN1CCCC[C@@H]2[C@H]1[C@@H](c1ccccc1)CCN2C(=O)c1cnccn1 | 3.186 |
| CC(C)(O)c1cc(CC2(NCc3ccco3)COC2)no1 | -7.158 |
| CCOc1ccc2[nH]c(=O)c(CN3CCC(O)CC3)cc2c1 | -5.024 |
| COC(C)c1noc(CN2CCCNCC2)n1 (stereo not given) | -0.5202 |
| CSc1ncccc1C(=O)N(C)CCc1scnc1C | 0.9599 |
| Cc1nc2c(c(=O)n1C)CCN(C(=O)CCc1ccccn1)CC2 | -4.884 |
| CCOC(=O)N1CCN(C(=O)c2sc(-c3ccccc3)nc2C)CC1 | -9.068 |
| O=C(NCc1nnc2n1CCCCC2)N(Cc1ccccn1)C1CC1 | -22.11 |
| Cc1nc(C2(O)CCCNCC2)sc1CCOc1ccc(Cl)cc1.Cl (stereo not given) | -4.713 |
| CCc1[nH]c2c(CNC(=O)[C@@H]3CCCN3C)cc(C)cc2c1C | 16.75 |
| CCc1cnc(N2C[C@@H]3[C@@H](C(=O)N(C)C)CCS(=O)(=O)[C@@H]3C2)nc1 | 108.3 |
| CC(NC(=O)NCc1cccc(CN2CCCC2)c1)c1nccs1 (stereo not given) | -2.261 |
| CNc1cncc(C2CCCN2C(=O)CCn2ccnc2)n1 (stereo not given) | 78.35 |
| Cc1nc(C)n(CC2CCCN2Cc2nc(C3CC3)no2)n1 (stereo not given) | 2.651 |
| CC(C(=O)N1CCCN(c2ncccc2C#N)CC1)n1cncn1 (stereo not given) | 99.83 |
| Cc1cc(C(=O)N[C@H]2CN(CCO)C[C@@H]2C2CC2)sc1C | -4.663 |

| SMILES | Percent Effect [%] |
| --- | --- |
| Cc1noc(C(C)C)c1C(=O)NCC1CCCN1Cc1ccccc1 (stereo not given) | -8.242 |
| CNC(=O)N1CCC2(CC1)c1ncc(C)n1CCN2C.O=C(O)C(F)(F)F.O=C(O)C(F)(F)F | 93.19 |
| O=C(O)C(F)(F)F.c1nc2c(c(C3CC3)n1)CCN(Cc1ccc3c(c1)OCO3)CC2 | -14.88 |
| COCCOc1ccc(NC(=O)C2CC(=O)N(C3CC3)C2)cn1 (stereo not given) | 124.3 |
| CN(Cc1cnn(C)c1)S(=O)(=O)N1CCCC1c1ccco1 (stereo not given) | -4.037 |
| Cc1ccc2c(c1)nc1n2[C@@H](CNC(=O)c2cccnc2)COC1 | -3.716 |
| CS(=O)(=O)CCNCc1ccc(OCc2ccncc2)cc1 | 4.954 |
| Cc1cccc2nc(CN3CCCC(C)C3)cc(=O)n12 (stereo not given) | 12.06 |
| O=C(O)Cn1ccc(=O)c2ccccc21 | 101.5 |
| CC(NC(=O)CCC(=O)c1cccs1)c1nnc2n1CCC2 (stereo not given) | 109.2 |
| COc1ccc(-c2noc(CNC(C)Cn3cccn3)n2)c(OC)c1 (stereo not given) | -1.941 |
| Cc1cc(-c2cnn(CCNC(=O)C3CCCO3)c2C2CC2)on1 (stereo not given) | -7.58 |
| COCCOC1CCN(C(C(=O)O)c2ccc(F)c(Cl)c2)CC1 (stereo not given) | 111 |
| COc1ccccc1N1CCN(C(=O)CCn2ccc(C)n2)CC1(C)C | -8.619 |
| CC(=O)c1cccc(OCCCC(=O)N(C)Cc2cscn2)c1 | 4.484 |
| O=C(O)C(F)(F)F.O=C(c1cnccn1)N1CCOC2(CCN(Cc3ccsc3)CC2)C1 | -59.08 |
| O=C1NCC(C(=O)Nc2ncc(Cc3cccc(F)c3)s2)N1 (stereo not given) | 100.2 |
| CC1CN(C(=O)NCc2ccn(C)c2)CCN1CC(F)(F)F (stereo not given) | -7.034 |
| CC(C)n1cc(CN2CCCN(C(=O)CN3CCCC3=O)CC2)cn1 | 122.9 |
| Cc1cc(-c2nc(-c3ccccn3)nn2C2CCN(C)CC2)nc(C)n1 | -5.062 |
| O=S(=O)(CCO)Cc1ccc(OCC(F)(F)F)cc1 | 1.249 |
| Cc1cnc(N2CCC3(CC2)CC(NS(C)(=O)=O)CO3)nc1 (stereo not given) | -15.37 |

| SMILES | Percent Effect [%] |
| --- | --- |
| CCN1CC[C@@]2(C(=O)N3CCOCC3)CCN(C(=O)NC)CC[C@@H]12.O=C(O)C(F)(F)F | -38.24 |
| O=C1C(NCc2ccccc2O)CCN1Cc1ccccc1 (stereo not given) | -5.18 |
| Cc1nc(C)n(CC2CCCN(Cc3nc(C)c(C)o3)C2)n1 (stereo not given) | 2.327 |
| CCC(=O)N(CCN(C)C)Cc1ccc(F)c(F)c1 | 182.8 |
| Cc1cccc(N2CC[C@@H]3[C@@H](CO[C@H]3CNC(=O)c3ccco3)C2)n1 | -1.973 |
| CN(C)C(=O)c1ccc(OC2CCCC2)cc1 | 1.251 |
| Nc1nc2c(c(NCc3ccncc3)n1)CCCC2 | -16.82 |
| O=C(C1CC=CC1)N1C[C@H]2CN(Cc3ccncc3)C(=O)[C@H]2C1.O=C(O)C(F)(F)F | 103 |
| Cl.NC(=O)COc1ccc(CNCc2ccc(F)c(F)c2)cc1 | -10.35 |
| CC(NC(=O)NCC1(c2ccc(F)cc2)CC1)c1nncn1C (stereo not given) | 98.23 |
| CCc1nc(C)c([C@H]2CN(C)C[C@@H]2C(=O)NCc2ccccn2)[nH]1 | -14.52 |
| CNS(=O)(=O)c1cccc(C(C)NCc2ccco2)c1 (stereo not given) | -0.2197 |
| Cc1nc(CN(C)c2nc3c(cnn3C(C)(C)C)c(=O)[nH]2)cs1 | 2.09 |
| CCc1cc(N(C)CCc2noc(C)n2)nc(N2CCOCC2)n1 | -13.53 |
| Cc1n[nH]cc1CNC1(c2ccc(F)cc2)CCCC1 | 2.933 |
| CS(=O)(=O)N1CCC(CSc2ccccc2)C1 (stereo not given) | 7.413 |
| Fc1cccc(N2CCCC3(CN(Cc4nccs4)CCO3)C2)c1.O=C(O)C(F)(F)F.O=C(O)C(F)(F)F (stereo not given) | -19.19 |
| Cc1nc(N2CCN(C(=O)c3ccsc3)CC2)c2cnn(C)c2n1 | 2.047 |
| Cc1nn(CCO)cc1CN1CCC(C(C)N2CCCC2)CC1 (stereo not given) | 9.031 |
| COCCN(C(=O)c1cnccn1)c1nc2c(s1)CCc1c-2cnn1C | 99.99 |
| CS(=O)(=O)c1ccc(NC(=O)CSC(F)(F)F)cn1 | 0.5317 |

Reference: ChEMBL document CHEMBL3988442, “University of Dundee, Small-Polar-MMV Screening Library” (2021)
